Bioassay records (PubChem)
Only a selection was taken, and hits are over-represented in it overall.
NS1 function inh = qHTS Assay for Inhibitors of Influenza NS1 Protein Function; 270,000 tested, 0.4% active; Potency, µM (highest dose often 46.1 µM); AID 2326, 2010; calls by dose curve; further: actives are rising curves; nearly all actives have a fitted effect of over 50% in size
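OD600 was taken as the measure of yeast growth restored by compound in an NS1-expressing S. cerevisiae strain. Cells had been washed out of glucose medium and diluted 1:100 into galactose -URA medium, pH 6.0.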
Cruzain Triton = qHTS Assay for Promiscuous and Specific Inhibitors of Cruzain (with detergent) | purified cruzain, Z-FR-AMC fluorescence, 0.01% Triton | AID 1478, 2009 | 200,000 tested, 0.43% active | Potency, µM, most hits filed as inhibitors; further: nearly all actives have a fitted effect of over 40% in size
Target sequence (P25779 123-467 limits assumed): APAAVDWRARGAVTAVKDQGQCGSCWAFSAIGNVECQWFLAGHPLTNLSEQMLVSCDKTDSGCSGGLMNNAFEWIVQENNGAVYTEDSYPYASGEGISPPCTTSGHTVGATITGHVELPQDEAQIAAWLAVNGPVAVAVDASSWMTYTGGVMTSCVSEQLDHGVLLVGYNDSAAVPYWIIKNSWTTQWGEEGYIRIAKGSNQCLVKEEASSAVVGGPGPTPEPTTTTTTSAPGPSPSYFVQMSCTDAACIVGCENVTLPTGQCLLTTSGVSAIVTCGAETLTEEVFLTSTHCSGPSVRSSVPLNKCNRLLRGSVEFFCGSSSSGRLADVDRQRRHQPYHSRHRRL
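Sodium acetate buffer (100 mM, pH 5.5) containing 5 mM DTT and 0.01% Triton X-100 hosted 1.5 nM cruzain and test compound for 15 min at room temperature. Cleavage of 2 uM Z-FR-AMC was then tracked by fluorescence.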
Cruzain noTriton = qHTS Assay for Promiscuous and Specific Inhibitors of Cruzain (without detergent); purified cruzain, Z-FR-AMC fluorescence, no detergent; 200,000 tested, 2.3% active; Potency, µM, most hits filed as inhibitors; further: nearly all actives have a fitted effect of over 40% in size
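Detergent-free condition (0.00005% Triton X-100) in acetate buffer pH 5.5 with DTT. 1.5 nM enzyme and compound were pre-mixed 15 min, then 2 uM Z-FR-AMC substrate added; reaction progress from fluorescence change between first and third reads (60 s).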
A number is an active result; ! = repeats disagree. Unless noted, the call rests on the fitted dose curve; in most records, active means well fitted curve in the direction sought with a large enough effect; inconclusive means small, poorly fitted or top-dose-only effect, or another doubt; inactive means no such curve, though single readings can be large; an effect the other way counts as inactive or inconclusive.

CC(/C=N/NC(=O)c1cc(-c2cccnc2)nc2c1c(C)nn2-c1ccccc1)=C\c1ccccc1 was read as NS1 function inh inactive, Cruzain Triton inactive and Cruzain noTriton 12.6µM.
For Cc1ccc2nc(-c3ccccc3)nc(SC(C)C(=O)NCc3cccs3)c2c1 (stereo unspecified) the results were NS1 function inh inactive, Cruzain Triton inactive and Cruzain noTriton inactive.
For COC(C[C@@H]1O[C@H]1[C@H](O)COCc1ccccc1)OC the results were NS1 function inh inactive.
`O=[N+]([O-])c1ccc(O)c(CSc2nnnn2-c2ccccc2)c1` gave NS1 function inh inactive.
O=[N+]([O-])c1ccc(Nc2nc3ccccc3s2)cc1 was read as NS1 function inh inactive, Cruzain Triton 3.55µM and Cruzain noTriton 3.98µM.
COC(=O)[C@@H](Cc1ccccc1)NC(=O)NCCc1c[nH]c2ccccc12 was read as NS1 function inh inactive.
Screening CC(CCc1ccccc1)NC(=O)c1ccccc1 (stereo unspecified) returned NS1 function inh inconclusive, Cruzain Triton inactive and Cruzain noTriton inactive.
For O=C(NC1=NCCS1)c1csc2ccccc12 the results were NS1 function inh inactive, Cruzain Triton inactive and Cruzain noTriton 16µM.
C#CCOc1nc(Nc2cccc([N+](=O)[O-])c2)nc(OCC#C)n1 was read as NS1 function inh inactive.
`Cc1nc(N)sc1-c1csc(Nc2ccc(Cl)cn2)n1` gave NS1 function inh inactive, Cruzain Triton 28µM and Cruzain noTriton 16µM.
C[C@@H](C(=O)Nc1ccc2ccccc2c1)[C@H]1C[C@]1(C)[C@H](NS(=O)(=O)c1ccc2ccccc2c1)c1ccccc1 was read as Cruzain Triton inactive and Cruzain noTriton 10µM.
COC(=O)c1cc(Cl)ccc1NC(=O)CSc1ncc(S(=O)(=O)c2ccc(Br)cc2)c(=O)[nH]1 was read as Cruzain Triton 25µM and Cruzain noTriton inconclusive.
CCn1nc([N+](=O)[O-])c(C(C#N)c2nc3cc(C(F)(F)F)ccc3s2)c(Cl)c1=O (stereo unspecified) was read as NS1 function inh inactive, Cruzain Triton 22µM and Cruzain noTriton inconclusive.
Cc1ccc(C)c2c(SC(C)C(=O)NCc3ccco3)nc(-c3ccccc3)nc12 (stereo unspecified) was read as NS1 function inh inactive, Cruzain Triton inactive and Cruzain noTriton 3.98µM.
Screening Cc1ccccc1OCC(=O)Nc1ccc2c(c1)Cc1ccccc1-2 returned NS1 function inh inactive, Cruzain Triton inactive and Cruzain noTriton inconclusive.
CCOC(=O)CNCCC(=O)c1ccc(Br)cc1 was read as NS1 function inh inactive, Cruzain Triton 25.1µM and Cruzain noTriton 10µM.
Cc1cc(C)n2nc(-c3cccnc3)nc2n1 was read as NS1 function inh inactive, Cruzain Triton inactive and Cruzain noTriton inactive.
`CCOC(=O)c1c(-c2ccc(OC)cc2)csc1NC(=O)CCN1C(=O)c2ccccc2C1=O` gave NS1 function inh inactive, Cruzain Triton inactive and Cruzain noTriton 16µM.
`CCOC(=O)c1cc(-c2ccccc2)sc1NC(=O)C(C)C` gave NS1 function inh inactive, Cruzain Triton inactive and Cruzain noTriton inactive.
`CCCCOCc1cc(CN2CCN(c3cccc(Cl)c3)CC2)c(O)c2ncccc12` gave Cruzain Triton inactive and Cruzain noTriton inactive.
For O=C(CCCn1c(=S)[nH]c2ccccc2c1=O)N1CCN(c2cccc(Cl)c2)CC1 the results were NS1 function inh inactive, Cruzain Triton inactive and Cruzain noTriton inconclusive.
Cn1c(=O)oc2cc(S(=O)(=O)N3CCN(C(=O)c4ccco4)CC3)ccc21 was read as NS1 function inh inactive.
COc1ccccc1C(=O)NCC(c1ccc(N(C)C)cc1)N1CCc2ccccc21 (stereo unspecified) was read as Cruzain Triton inactive and Cruzain noTriton inconclusive.
`CCOc1ccc(S(=O)(=O)N2CCCCC2)c2ccccc12` gave NS1 function inh inactive, Cruzain Triton inactive and Cruzain noTriton inactive.
For CC1(C)Cn2c(nnc2-c2ccccc2)S1 the results were NS1 function inh inactive, Cruzain Triton inactive and Cruzain noTriton inactive.
`Oc1ccc(Nc2nc(-c3cccs3)cs2)cc1` gave NS1 function inh inactive, Cruzain Triton inactive and Cruzain noTriton inactive.
`Cc1ccc(S(=O)(=O)N2CCCCC2)cc1C(=O)NCC1CCCO1` (stereo unspecified) gave NS1 function inh inactive.
For Cc1cccc(C)c1N(CC(=O)Nc1cc(Cl)ccc1Oc1ccccc1)S(C)(=O)=O the results were NS1 function inh inactive, Cruzain Triton inactive and Cruzain noTriton inactive.
Screening COc1ccc(-n2c(SCC(=O)Nc3ccc([N+](=O)[O-])cc3OC)nc3ccccc32)cc1 returned NS1 function inh inactive, Cruzain Triton inactive and Cruzain noTriton 7.94µM.
